# Results as given in PubChem BioAssay.
# Activity calls are given as the source filed them. How the calls were made is not given here.
# Assay: Brca1-Bard1 BiLC signal decrease – luminescence, single concentration, counter-screen for Mdm2/MdmX interaction inhibitor project, confirmation (AID 504668)
# Conditions: Brca1/Bard1 bimolecular luciferase complementation counterscreen, at 8 µM, hits give high values
row,Structure (SMILES),inhibition
1,Cc1cc(SC#N)cc(C)c1NC(=O)CCl,33.8% (active)
2,COc1ccc(Nc2ccnc3ccccc23)cc1,33.7% (active)
3,CCN(CC)C(=O)C1CCCc2c1[nH]c1ccc(Cl)cc21 (stereo not given),34.6% (active)
4,CCCCCCCCCn1ccc(=N)cc1,23.6% (active)
5,Oc1ccc2ccccc2c1N=Nc1ccccn1,28% (active)
6,O=C(N/N=C\c1c(O)ccc2ccccc12)c1ccc(O)cc1,31.7% (active)
7,Cc1noc(-c2ccc(C(F)(F)F)cc2)c1NC(=O)Nc1ccc(Cl)cc1,24.2% (active)
8,COc1ccc(/C=C2\SC(=S)N(CCC(=O)NCCc3ccc(O)cc3)C2=O)cc1,27.4% (active)
9,O=C(Oc1c(Cl)cc(Cl)c2cccnc12)c1cccs1,32.1% (active)
10,Cn1c(=O)c(C#N)c(-c2ccc(F)cc2)c2cc(C(=O)c3cc(Cl)cc(Cl)c3O)cnc21,29.6% (active)
11,O=C(CCl)c1ccc2c(c1)CCN2C(=O)C1CC1,27% (active)
12,CC[N+]1=C(C)C(C)(C)c2cc(C)ccc21,28.2% (active)
13,N=c1c2c(-c3ccccc3)c(-c3ccccc3)n(Cc3ccco3)c2ncn1Cc1ccco1,31.4% (active)
14,O=c1c2ccccc2nc(/C=C/c2cc(Br)ccc2O)n1CCO,32.4% (active)
15,C/C(=N\Nc1nc(-c2ccccn2)nc2ccccc12)c1ccc(F)cc1,34.4% (active)
16,C[C@@]12C(=O)Nc3cc(Cl)ccc3C(=O)N1[C@H]1c3cc(Br)ccc3OC[C@@H]1[C@@H]2c1ccccc1,30.8% (active)
17,N#CC1=C(N)C(C#N)(C#N)C(c2cccnc2)C2CC(c3ccccc3)CC=C12 (stereo not given),23.1% (active)
18,CCOc1ccccc1CNC(=O)c1cc2oc3ccccc3c2n1CC,25.6% (active)
19,CN(C)CCCNC(=O)/C(=C\c1ccc(-c2ccc(Br)cc2)o1)NC(=O)c1ccccc1,29.2% (active)
20,Clc1ccc(Cn2ncc3c(NCc4ccco4)ncnc32)c(Cl)c1,31.2% (active)

row,Structure (SMILES),inhibition
1,O=[N+]([O-])c1ccc(N=Nc2ccc(O)cc2O)cc1,29.5% (active)
2,O=C(/C=C/c1ccccc1)NC(NC(=S)Nc1cc(Cl)ccc1Cl)C(Cl)(Cl)Cl (stereo not given),31.2% (active)
3,CC1=Nc2cc(C(=O)N3CCCC3)ccc2Sc2c(C)ccc(C)c21,23.1% (active)
4,N=c1c2c(-c3ccccc3)c(-c3ccccc3)n(Cc3ccco3)c2ncn1Cc1ccccc1,23% (active)
5,Cc1nc2ccccn2c1C(=O)/C=C/c1cccc([N+](=O)[O-])c1,27.6% (active)
6,CCOC(=O)CSC1=NC(=O)/C(=C/c2ccc(OC)cc2)S1,32.1% (active)
7,O=C1c2ccccc2NC(c2ccc(-c3ccc(Br)cc3)o2)N1O (stereo not given),31% (active)
8,COC(=O)[C@@H]1C[C@]2(OC(=O)c3ccccc3)C=CC(=O)C[C@@H]2N1C(=O)OCc1ccccc1,34.4% (active)
9,Cc1ccc2cccc(NS(=O)(=O)c3ccccc3)c2n1,23.1% (active)
10,Cc1cc(C)nc(N/N=C/c2cc(Br)ccc2O)n1,26.2% (active)
11,COc1ccc(-c2csc(NC(=S)NC(=O)c3ccco3)n2)cc1Br,23.1% (active)
12,Cc1ccc(-c2csc(NC3OC(=O)c4ccccc43)n2)cc1 (stereo not given),23.7% (active)
13,C/C(=N\NC(=O)c1cc2ccccc2cc1O)c1ccccn1,24.3% (active)
14,CCC(=O)NC(c1ccccc1OC)c1ccc2cccnc2c1O (stereo not given),32.5% (active)
15,COc1cccc(-c2nnc(NC(=O)c3ccc(S(=O)(=O)N(CC(C)C)CC(C)C)cc3)o2)c1,24.3% (active)
16,O=C(N/N=C/c1ccc(O)cc1O)c1ccc(CN2C(=O)c3cccc4cccc2c34)cc1,29.2% (active)
17,CCOc1ccc(/C=C/C(O)=C2/C(=O)NC3(C)CC2c2ccccc2O3)cc1OC (stereo not given),23.4% (active)
18,COc1cccc(/C=N/NC(=O)CNC(=O)C(c2ccccc2)c2ccccc2)c1O,28.6% (active)
19,O=C(NC(CSCc1ccccc1)C(=O)N/N=C/c1ccc(O)cc1O)c1ccc([N+](=O)[O-])cc1 (stereo not given),34.3% (active)
20,Oc1ccc(N=Nc2ccccc2C(F)(F)F)c2cccnc12,23.3% (active)
